Assay results as given in PubChem BioAssay (NCATS).
Inconclusive results are not listed. A call without a number means that no potency is given here. Unmarked numbers belong to inactive results. Activity calls are given as the source filed them. Calls follow the shape of the dose curve; as a rule, active = well fitted cell-killing curve with a large enough effect; inconclusive = small, poorly fitted or top-dose-only effect, or effect the other way; inactive = no such curve, though single readings can be large or run the other way.

Legend:
[1] = Viability qHTS for spleen associated tyrosine kinase inhibitor (SYKi) naive MV4-11 cells (AID 1963823); conditions: MV4-11 AML viability, CellTiter-Glo luminescence, 72 h; series mostly up to 45 µM; also: nearly all actives have a fitted effect of over 40% in size
Outline: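 In this viability screen, compounds acted on SYK inhibitor naive MV4-11 cells for three days (72 hr, 37 C). Remaining viable cells were measured by CellTiter-Glo luminescence following a 10 min room-temperature development.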

[2] = Viability qHTS for spleen associated tyrosine kinase inhibitor (SYKi) drug resistant MV4-11 cells (AID 1963824); conditions: SYKi-resistant MV4-11 viability, CellTiter-Glo, 72 h; series mostly up to 45 µM; also: nearly all actives have a fitted effect of over 35% in size
Outline: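 SYK inhibitor-resistant MV4-11 AML cells, 500 per well, added to predispensed compounds and incubated 72 hr at 37 C, 5% CO2. Viability measured by CellTiter-Glo luminescence after 10 min at room temperature.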
Potency is read from the fitted curve at half-maximal effect.

C=C[C@H]1[C@H](O[C@@H]2O[C@H](CO)[C@@H](O)[C@H](OC(=O)/C=C/c3ccc(O)c(OC)c3)[C@H]2O)OC=C2C(=O)OCC[C@]21O
Potency [1]: inactive | Potency [2]: inactive

CCOc1nc2cccc(C(=O)OCc3oc(=O)oc3C)c2n1Cc1ccc(-c2ccccc2-c2noc(O)n2)cc1
Potency [1]: inactive | Potency [2]: inactive

C=C1CC[C@@H]2[C@](C)(CO)[C@H](O)CC[C@@]2(C)[C@@H]1/C=C/C1=CCOC1=O
Potency [1]: inactive | Potency [2]: inactive

C[S+](CC[C@H](N)C(=O)[O-])C[C@H]1O[C@@H](n2cnc3c(N)ncnc32)[C@H](O)[C@@H]1O (stereo partly specified)
Potency [1]: inactive | Potency [2]: inactive

CC(=O)O[C@H]1C[C@@H](O)C(C)(C)C2C[C@@H](OC(C)=O)[C@@]3(C)C4=CCC(C(CO)CC(O)C5OC5(C)C)[C@]4(C)CCC3[C@]21C (stereo partly specified)
Potency [1]: inactive | Potency [2]: inactive

CCC(=O)OCC(=O)[C@@]1(OC(=O)CC)[C@@H](C)C[C@H]2[C@@H]3CCC4=CC(=O)C=C[C@]4(C)[C@@]3(F)[C@@H](O)C[C@@]21C
Potency [1]: 18.4 µM (active) | Potency [2]: 20.6 µM (active)

CC(=O)OC1C(O)CC2(C)C(CCC3(C)C2CC=C2C4C5(CCC(CO[C@@H]6O[C@H](CO)[C@@H](O)[C@H](O)[C@H]6O)(OC5=O)C4(C)O)C(O)CC23C)C1(C)C (stereo partly specified)
Potency [1]: inactive | Potency [2]: inactive

C[C@@H]1O[C@@H](O[C@H]2[C@H](O)[C@@H](O[C@@H]3O[C@H](CO)[C@@H](O)[C@H](O[C@@H]4O[C@H](CO)[C@@H](O)[C@H](O)[C@H]4O)[C@H]3O)[C@H](O[C@H]3CC[C@@]4(C)C(=CC[C@@H]5C4CC[C@@]4(C)C5C[C@@H]5OC6(CC[C@@](C)(CO[C@@H]7O[C@H](CO)[C@@H](O)[C@H](O)[C@H]7O)O6)[C@@H](C)[C@@H]54)C3)O[C@@H]2CO)[C@H](O)[C@H](O)[C@H]1OC1OC(CO)C(O)C(O)C1O (stereo partly specified)
viability (% of control) [1]: 77.4% [at 9.25 µM] | viability, % of control [2]: 109% [at 9.25 µM]
